High-throughput results deposited in PubChem by several laboratories.
Shown are actives, neighbours in structure and some others; about 1.7% of the full set was active somewhere.
Neddylation inh: inhibitors of cullin neddylation, primary screen, biochemical, TR-FRET, uHTS, NAE and Ubc12; inhibition, % at 25 µM; NEDD8-conjugating enzyme Ubc12 (Homo sapiens) + NEDD8-activating enzyme E1 regulatory …; AID 651699, 2012; 0.58% of 360,000 active; in the data active = inhibition above about 36%
Target sequence (P61081 whole entry, looked up): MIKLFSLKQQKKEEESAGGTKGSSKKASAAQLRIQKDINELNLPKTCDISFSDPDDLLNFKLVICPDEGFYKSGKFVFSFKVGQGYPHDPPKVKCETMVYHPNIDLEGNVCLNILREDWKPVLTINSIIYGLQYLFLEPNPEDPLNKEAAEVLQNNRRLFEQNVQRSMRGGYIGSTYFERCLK
Target sequence (Q13564 whole entry, looked up): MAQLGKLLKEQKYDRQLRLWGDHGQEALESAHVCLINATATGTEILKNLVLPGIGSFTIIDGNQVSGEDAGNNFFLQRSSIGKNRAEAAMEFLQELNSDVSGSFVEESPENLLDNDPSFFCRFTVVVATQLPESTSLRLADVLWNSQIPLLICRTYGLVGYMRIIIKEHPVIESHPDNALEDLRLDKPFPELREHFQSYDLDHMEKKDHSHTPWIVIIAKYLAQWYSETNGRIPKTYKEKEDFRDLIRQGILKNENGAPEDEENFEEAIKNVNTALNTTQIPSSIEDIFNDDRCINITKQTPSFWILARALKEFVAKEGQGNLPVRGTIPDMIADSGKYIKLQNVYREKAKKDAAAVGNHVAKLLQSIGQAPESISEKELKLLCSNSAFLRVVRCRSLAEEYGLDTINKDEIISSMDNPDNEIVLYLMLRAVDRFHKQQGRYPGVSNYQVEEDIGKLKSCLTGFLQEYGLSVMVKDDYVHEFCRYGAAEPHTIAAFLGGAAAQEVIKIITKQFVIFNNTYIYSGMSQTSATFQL
ATG4B inh: ATG4B protease inhibitors, primary screen, biochemical, fluorescence, uHTS. Cysteine protease ATG4B (Homo sapiens), Q9Y4P1. ATG4B cleavage of LC3-PLA2, NBD-HPC fluorescence, 1 h. inhibition, % at 8.33 µM. 0.51% of 340,000 active. AID 504462, 2011
SUMO1 PPI mod: modulators of SUMO1 protein-protein interactions, primary screen, biochemical, uHTS | Small ubiquitin-related modifier 1 (Homo sapiens), P63165 | SUMO1 binding to a labelled peptide, TR-FRET, 1 h | inhibition, % at 20 µM | 0.33% of 360,000 active | AID 602429, 2012; in the data active = inhibition above about 37%
Rin1 Abl inh: inhibitors of Rin1-Abl protein binding, primary screen, biochemical, TR-FRET; 0.4% of 360,000 active; inhibition, % at 7.35 µM; AID 588664, 2011; in the data active = inhibition above about 5%, passing the limit was not always enough
Neddyl inh conf: blockade of NEDD8 conjugation to cullin – biochemical, TR-FRET, single concentration, confirmation. calls only at 25 µM. shares compounds with Neddylation inh. 13% of 1,800 active. TR-FRET cullin neddylation biochemical assay;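 note: neddylation substrate is the cullin 1 ring ligase complex with SKP2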
Of the large screens only hits and unclear results are named; the others gave an inactive call (follow-up assays come after a bar, where shown); ! = a repeat was not active. Cut-off read from the data, not from the text of the source, unless noted: active = inhibition above about 40%; inactive = the rest.

CCC12CCC3c4ccc(O)cc4CCC3C1CC(O)C2O (centres undefined)	none
Cc1nc(C(=O)NCCCO)cc2c1[nH]c1ccccc12	Neddylation inh 44 | Neddyl inh conf inactive
CCOC(=O)/C=c1\s/c(=C\c2ccc3c(c2)OCCO3)c(=O)n1CC(=O)NCC1CCCO1 (centres undefined)	Neddylation inh 42.8 | Neddyl inh conf inactive
COc1ccc(/C=N/NC(=O)c2sccc2C)c2ccccc12	Neddylation inh 38.6 | Neddyl inh conf inactive
COc1ccc2c(c1)c(C(=O)CNc1nc(C)cs1)c(C)n2C	Neddylation inh 39.0 | Neddyl inh conf inactive
COc1cc(Br)cc(/C=N/NC(=O)Cc2ccccc2)c1O	Neddylation inh 65.3 | Neddyl inh conf inactive
O=C(CSc1n[nH]c(=O)[nH]c1=O)Nc1ccc2c(c1)C(=O)c1ccccc1C2=O	SUMO1 PPI mod 96
CN(C(=O)c1ccc(NC(=O)Cc2cccc(NC(=O)C3CCN(C(=O)C4CCCC4)CC3)c2)cc1)C1CCCC1	none
CC(=O)OCC1=C(C(=O)O)N2C(=O)[C@@H](NC(=O)Cc3ccccc3)[C@H]2SC1	none
O=C(O)c1ccc(Oc2ccc([N+](=O)[O-])cc2)c([N+](=O)[O-])c1	none
Cc1ccc([N+](=O)[O-])cc1NC(=S)NC(=O)C(C)(C)C	none
CC1=C(C(=O)N2CCOCC2)CC(CC(=O)NC2CC2)C(=O)N1CCC1=CCCCC1 (centres undefined)	none (no result: ATG4B inh)
COc1cc2ccnc(C=NO)c2cc1OC	Neddylation inh 41 (no result: ATG4B inh) | Neddyl inh conf inactive
CS/C(=N\S(=O)(=O)c1cccs1)NC(=O)CSc1nc2ccccc2s1	SUMO1 PPI mod 37.9!
COC(=O)c1ccc2c(=O)n(CCCCCC(=O)O)c(=O)[nH]c2c1	Neddylation inh 47.6
Cc1cc(C(=O)N2CCC2(C)C(=O)Nc2cc(C(C)(C)C)nn2C)nn1C (centres undefined)	none (no result: ATG4B inh)
CN(C)Cc1ccccc1CCc1ccccc1	none
Cc1c(OC(C)C(=O)NCCN2CCOCC2)ccc2c3c(c(=O)oc12)CCCC3 (centres undefined)	Neddylation inh 41.2
CC(C)Cn1c2nc3ccccc3nc2c2c(=O)n(CCN3CCOCC3)cnc21	Neddylation inh 42 | Neddyl inh conf inactive
CC(=O)C1CCC2C3CC=C4N(C)C(=O)CCC4(C)C3CCC12C (centres undefined)	none
Cn1c(=O)c2cc3ccccc3nc2n(C)c1=O	Neddylation inh 48 | Neddyl inh conf active
NC(=O)CSc1nnc2ccc(-c3ccc(F)cc3)nn12	Neddylation inh 38.8 | Neddyl inh conf inactive
CCCCn1c2nc3ccccc3nc2c2c(=O)n(CCC(C)C)cnc21	none
NC(=O)c1ccc(NC(=O)CSC2=Nc3ccccc3C3CC=NN23)cc1 (centres undefined)	SUMO1 PPI mod 47
Cc1ccc(-c2ccc(C3C(C#N)=C(N)Oc4n[nH]c(C)c43)o2)cc1 (centres undefined)	none
CC(OC(=O)c1ccc(NC(=O)CC#N)cc1)C(=O)Nc1nc(-c2ccccc2)cs1 (centres undefined)	none
CCN(C(=O)COC(=O)c1oc2ccc(OC)cc2c1C)C1CCCCC1	Neddylation inh 51.8
CCC(=O)N/C(N)=N/c1nc(C)c2cc(OC)ccc2n1	Neddylation inh 46.1 | Neddyl inh conf active
CC(=CC(=O)c1ccccc1)c1ccccc1	none
C[C@@H]1CN([C@@H](C)CO)S(=O)(=O)c2ccc(Br)cc2O[C@H]1CN(C)Cc1ccccn1	none (no result: ATG4B inh)
CCOC(=O)c1c(CN(CC)CC)oc2cc(Br)c(O)cc12	none
Nc1ncccc1C(=O)OCC(=O)N1CCN(S(=O)(=O)c2ccc(Cl)cc2)CC1	Neddylation inh 62
COc1cccc(NC(=S)N/N=C2\CC(C)(C)Oc3ccc(O)cc32)c1	Neddylation inh 43 | Neddyl inh conf inactive
CC1=C(C(=O)N(C(C)C)C(C)C)CC(CC(=O)NCCN2CCOCC2)C(=O)N1CCC1=CCCCC1 (centres undefined)	none (no result: ATG4B inh)
